TRHR PAM: TRH receptor (human) allosteric enhancement. P34981. TRHR cells, fluo-8 calcium fluorescence, EC20 TRH enhancement. enhancement, % at 2 µM. 360,000 compounds, 0.66% hits; in the data active = enhancement above about 30%
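Enhancer read-out: after compound pinning and an initial kinetic agonist-mode read, an EC20 of TRH (10 nM final) was injected and fluo-8 calcium signal (Ex 480/Em 530) followed at 1 s/cycle for 100 cycles in TRHR-expressing cells.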
D1 ag: activates the human D1 dopamine receptor. P21728. HEK293 T-REx D1 cells, calcium flux, agonist mode. activation, % at 2 µM. 360,000 compounds, 1% hits
Target sequence (P21728 whole entry, looked up): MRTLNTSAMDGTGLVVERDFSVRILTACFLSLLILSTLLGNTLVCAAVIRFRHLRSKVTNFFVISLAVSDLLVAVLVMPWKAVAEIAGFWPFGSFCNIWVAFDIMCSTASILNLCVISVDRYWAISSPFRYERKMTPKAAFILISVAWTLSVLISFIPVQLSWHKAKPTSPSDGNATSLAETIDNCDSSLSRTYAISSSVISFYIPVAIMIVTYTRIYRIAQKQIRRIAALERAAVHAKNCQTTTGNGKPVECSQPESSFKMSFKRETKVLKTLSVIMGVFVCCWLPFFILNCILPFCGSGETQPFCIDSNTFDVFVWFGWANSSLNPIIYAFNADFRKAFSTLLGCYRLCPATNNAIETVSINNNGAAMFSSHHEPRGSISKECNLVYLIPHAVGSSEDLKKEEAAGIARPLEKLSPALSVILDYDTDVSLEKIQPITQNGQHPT
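Agonism was scored from calcium flux recorded over 180 s (1 read/s) after pintool compound addition, following a 10-cycle baseline. Cells were inducible force-coupled HEK293 TREx D1, plated overnight at 30 C and loaded with no-wash calcium dye.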
D1 potentiator: potentiators of human D1 dopamine receptor. 360,000 compounds, 0.036% hits. potentiation, % at 10 µM. HEK293 TREx D1 cells, calcium flux, dopamine EC20 potentiation. P21728; in the data active = potentiation above about 30%
TRHR ag: activates the human TRH receptor; P34981; TRHR cells, calcium flux fluo-8, FDSS agonist mode; activation, % at 2 µM; 360,000 compounds, 0.18% hits
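TRHR-expressing cells, plated overnight in medium with 10% serum, were loaded with fluo-8 calcium dye at room temperature. After a 10 s baseline, library compound was pin-added and calcium release was recorded kinetically (ex 480/em 530) as agonist response.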
D1 antag: blocks dopamine activation of the human D1 receptor; P21728; HEK293 TREx D1 cells, calcium flux, dopamine EC80; stronger effect = lower value; activity change, negative = inhibition, % at 10 µM; 360,000 compounds, 3.2% hits; AID 504652; in the data active = activity change below about -30%
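Tetracycline-induced HEK293 T-REx cells with force-coupled D1 receptor were loaded with a no-wash calcium dye. Compound was added after a 10 s baseline and read kinetically for 180 s; EC80 dopamine was then added and calcium flux followed another 180 s.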
Of the large screens only hits and unclear results are named; the others gave an inactive call. Rows were chosen to be rich in hits. Some 4.7% of all compounds tested hit in one or more screens of this group. Cut-off read from the data, not from the text of the source, unless noted: active = activation above about 30%; inactive = the rest.

CC(=O)N1C(c2ccccc2O)C[C@]2(C)CC(=O)NC12 (some centres not stated)	TRHR PAM 36
Cc1cccc(NC(=O)CN2C(=O)c3ccccc3Sc3ncccc32)c1C	none
COC(=O)c1cn(-c2ccccc2)c(C)c1C(=O)OC	D1 ag 50
C1=CCN(Cc2ccccc2)C1	none
CCc1cc(=O)oc2cc(C)cc(OCC(=O)N[C@@H](CSCc3ccccc3)C(=O)O)c12	none
COc1ccc(/C=N/NS(=O)(=O)c2ccccc2)cc1OC(=O)c1ccc(C)cc1	none
CCOC(=O)c1ccccc1NC(=O)CSc1cn(CC(=O)N2CCCCCC2)c2ccccc12	none
COc1cccc(-n2nc(C#N)c(Cl)cc2=O)c1	D1 antag -32
Cc1ccc(Nc2nc(Cl)nc(NC(C)(C)C)n2)cc1	D1 antag -37.4
O=C(CSC(=S)N1CCCC1)N1CCN(S(=O)(=O)c2cccc([N+](=O)[O-])c2)CC1	D1 antag -32.9
O=C(Nc1ccc(Cl)cc1)N1CCN(c2ccccc2)CC1	none
CC(C)(C)NC(=O)C(c1ccccn1)N(C(=O)c1ccc2c(c1)OCCO2)C1CCCC1 (configuration not stated)	D1 antag -39.0
Cc1c(NC(=O)C(C)OC(=O)c2ccc(NC(=O)CC#N)cc2)c(=O)n(-c2ccccc2)n1C (configuration not stated)	D1 antag -33
CC(C)CNC(=S)N1CCN(c2nc(-c3ccc(Cl)cc3)cs2)CC1	D1 antag -30.3
COc1cc(C(C)=O)ccc1OCCCN1CCC(Cc2ccccc2)CC1	none
c1ccc(Nc2nc(-c3ccccn3)cs2)cc1	none
CC(C)(CNC(=S)NCCc1ccccc1)CNC(=S)NCCc1ccccc1	D1 antag -30.1
CN1CCC(OC(c2ccccc2)c2ccccc2)CC1	D1 antag -37.0
O=C(NC1CCCC1)c1cc(-c2cccs2)on1	D1 antag -42
CC(C(=O)Nc1ccccc1F)N1CCN(C)CC1 (configuration not stated)	TRHR PAM 30.3
O=C(CCl)Nc1ccccc1C(=O)NCc1ccccc1	TRHR PAM 33.5
N#Cc1ccc(C[C@@H](NS(=O)(=O)c2ccc(C(=O)O)cc2)C(=O)O)cc1	D1 antag -35
COc1cccc(/C=C2\SC(=S)N(CCC(=O)N3CCCCC3CCO)C2=O)c1 (configuration not stated)	D1 antag -31
Cc1ccsc1/C=N/NC(=O)C1CC(=O)N(c2ccccc2)C1 (configuration not stated)	D1 antag -47
COc1cc2ncnc(NCc3ccccc3)c2cc1OC	none
C/C(=N\NC(=O)COc1ccc(C)cc1C(C)C)c1cc2ccccc2o1	none
CCOC(=O)c1cccc(NC(=O)CC2C(=O)N(c3ccc(Cl)cc3)C(=O)N2C2CCCC2)c1 (configuration not stated)	none
Cc1ccc(-n2nc3c(=O)n(CC(=O)NCc4ccco4)nc(C)c3c2C)cc1	D1 antag -34
CCc1ccccc1NC(=O)Cn1nnc(C(=O)OC)c1C(=O)OC	none
C=CCn1c(COc2ccccc2F)nnc1SCC(=O)c1c[nH]c2ccccc12	D1 antag -35
Cc1cc2c(s1)c1cnn(Cc3ccc(C(F)(F)F)cc3F)c(=O)c1n2C	none
COc1ccc(-c2nc(N3CCN(S(=O)(=O)c4ccccc4)CC3)c3ccccc3n2)cc1	none
Cc1c(C(=O)Nc2ccncc2)sc2nc(-c3ccccc3)cn12	D1 antag -33.5
O=[N+]([O-])c1ccc(N2CCSCC2)cc1	D1 antag -38
CC(SCc1ccccc1)C(=O)Nc1ccccc1 (configuration not stated)	none
CCOC(=O)c1nc(N2CCN(c3ccc(F)cc3)CC2)c2c(C)noc2n1	none
CCOc1ccc(N2C(=O)C3=C(C(c4ccc(Cl)cc4)=NCCN3)C2c2cccnc2)cc1 (configuration not stated)	D1 antag -47
O=C(c1ccc(Cn2cc(Br)cn2)cc1)N1N=C(C(F)F)CC1(O)C(F)F (configuration not stated)	D1 ag 48
Clc1ccc2oc(-c3cccnc3)nc2c1	D1 antag -37
Cc1ccc(NC(=O)c2c(-c3ccccc3Cl)noc2C)nc1	none
N#Cc1nc(Nc2cc(Cl)cc(Cl)c2)nc(NC2CCCC2)n1	none
